High-throughput results deposited in PubChem by University of Kansas High Throughput Screening Laboratory.
Rows were chosen to be rich in hits. Some 3.5% of all compounds tested hit in one or more screens of this group.
mHTT CaM bind = disrupts binding of mutant huntingtin to calmodulin | P42858 | AlphaScreen His-mHTT/GST-CaM binding, luminescence | inhibition, % at 15 µM | hit rate 3.6% among 190,000 | AID 1671202;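 further: 0% = both proteins with DMSO and 100% = one protein alone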
Pf apPOL block = Pf-apPOL DNA polymerase inhibition | Recombinant Pf-apPOL, molecular beacon fluorescence, 1.5 h | inhibition, % at 10 µM | hit rate 0.25% among 210,000
* = called active by the depositor. No stated cut-off is given here; in the data, active means inhibition above about 50%; inactive means the rest.

COc1ccc2c(c1)c(CN1CCC(C(=O)NCCCN3CCCCC3C)CC1)cn2C (stereo not drawn) was read as mHTT CaM bind 8 and Pf apPOL block 1.
For CC1=NOC(=O)/C1=C/c1ccccc1OCc1ccccc1Cl the results were mHTT CaM bind 4 and Pf apPOL block -2.
Screening CCC(Oc1ccccc1)C(=O)Nc1ccc(Cl)cc1 (stereo not drawn) returned mHTT CaM bind -22 and Pf apPOL block -1.
For O=C(NCc1cc(-c2ccco2)on1)c1ccc(=O)oc1 the results were mHTT CaM bind 14 and Pf apPOL block 63*.
CC1C(=O)N(Cc2cn(CCC3OCCCO3)nn2)CCS(=O)(=O)N1Cc1ccc(-c2ccc(F)nc2)cc1 (stereo not drawn) was read as mHTT CaM bind 15 and Pf apPOL block -14.
Cc1cc(C)cc(NC(=O)C2CC(=O)N(CCc3c[nH]c4ccc(Cl)cc34)C2)c1 (stereo not drawn) was read as mHTT CaM bind 100* and Pf apPOL block -3.
Screening Cc1ccccc1OCC(=O)N1CCCC1c1nc(-c2cccc(Cl)c2)no1 (stereo not drawn) returned mHTT CaM bind 45 and Pf apPOL block -5.
Cc1nc2c(C(=O)NCc3ccccc3)c[nH]n2c(=O)c1Cc1ccccc1Cl was read as mHTT CaM bind 40 and Pf apPOL block -2.
Screening Cc1cccc2c1NC(c1ccc([N+](=O)[O-])cc1)C1CC=CC21 (stereo not drawn) returned mHTT CaM bind 17 and Pf apPOL block 3.
`COc1ccc(-c2ncc3ccccn23)cc1OC` gave mHTT CaM bind 4 and Pf apPOL block -2.
For Cc1ccc(C(=O)N2CCC(CCNS(=O)(=O)c3cc(C)c(C)cc3C)CC2)cc1 the results were mHTT CaM bind 45 and Pf apPOL block 2.
OC(COc1ccc(C23CC4CC(CC(C4)C2)C3)cc1)CN1CCCCC1 (stereo not drawn) was read as mHTT CaM bind 100* and Pf apPOL block 4.
For COc1ccc(-c2cc3nc4c(c(=O)n3[nH]2)CN(C(C)=O)CC4)cc1 the results were mHTT CaM bind 2 and Pf apPOL block 5.
For O=C(Cc1nc(-c2ccccc2)n[nH]1)Nc1ccc(F)c(F)c1 the results were mHTT CaM bind -2 and Pf apPOL block -3.
`CNC(=O)c1ccc(N2CCC(NCc3cc(Br)ccc3O)C2)nc1` (stereo not drawn) gave mHTT CaM bind 3 and Pf apPOL block -4.
Screening CC1(C)Nc2ccccc2-c2c1ssc2=S returned mHTT CaM bind 40.
`CCNC(=O)c1cncc(-c2ccc(F)cc2F)c1` gave mHTT CaM bind 5 and Pf apPOL block 38.
Screening CC(C)c1ccc(/C=C2\C(=O)Nc3ccc(F)cc32)cc1 returned mHTT CaM bind 100* and Pf apPOL block -8.
For Cc1cc(C)c2ccc(CO)nc2c1O the results were mHTT CaM bind 0 and Pf apPOL block -11.
O=C(Nc1ccccc1Br)N1CCc2nc[nH]c2C1 was read as mHTT CaM bind 3 and Pf apPOL block -1.
`CCNC(=O)C1CCN(c2nc3ccc(-c4ccncc4)nc3s2)CC1` gave mHTT CaM bind -3 and Pf apPOL block -2.
`COc1ccc(Nc2ncc3c(n2)CCN(Cc2ccc(C)s2)C3)cc1` gave mHTT CaM bind 4 and Pf apPOL block -7.
`Cc1cc(=O)oc(C)c1C(=O)NCc1ccccn1` gave mHTT CaM bind 57* and Pf apPOL block -7.
`CC1=Nc2cc(C(=O)NCCCN3CCC(C)CC3)ccc2Sc2ccc(Cl)cc21` gave mHTT CaM bind 53* and Pf apPOL block -16.
For CS(=O)(=O)N(CC(=O)Nc1cccc([N+](=O)[O-])c1)c1cc(Cl)cc(Cl)c1 the results were mHTT CaM bind 19 and Pf apPOL block 1.
For CCCCC1(CO)C(=O)N(c2ccccc2)N(c2ccccc2)C1=O the results were Pf apPOL block -12.
For O=c1cc(-c2ccc(O)cc2)oc2cc(O)cc(O)c12 the results were Pf apPOL block 6.
`O=C(c1ccc(C(F)(F)F)cc1)N1CCC(=O)N([C@H](COCc2ccc(C(F)(F)F)cc2)Cc2ccccc2)CC1` gave mHTT CaM bind 99* and Pf apPOL block -1.
Screening O=C(NC(Nc1ccccc1Cl)C(Cl)(Cl)Cl)c1cc([N+](=O)[O-])cc([N+](=O)[O-])c1 (stereo not drawn) returned mHTT CaM bind 61* and Pf apPOL block -5.
Screening O=C(NNC(=O)c1ccc(Cl)cc1)C(=O)NNC(=O)c1ccc(Cl)cc1 returned Pf apPOL block 90*.
For COc1ccc(Cl)cc1NC(=O)CSc1nccn1-c1cccc(C)c1C the results were mHTT CaM bind 56* and Pf apPOL block 4.
For O=C(C[C@H]1C(=O)N(CCc2ccccc2)C[C@@H]1Cc1ccccc1)Nc1ccc(Br)cc1 the results were mHTT CaM bind 30 and Pf apPOL block -2.
`COc1ccc(-c2csc3c(=O)n(CC(=O)N(C)c4ccccc4)cnc23)cc1` gave mHTT CaM bind -17 and Pf apPOL block -5.
O=C(Nc1ccc(-c2nc3ccccc3s2)cc1)c1ncn[nH]1 was read as mHTT CaM bind 54* and Pf apPOL block -6.
Cc1cccc(C(=O)Nc2ccc3ncnc(N4CCCCC4)c3c2)c1 was read as mHTT CaM bind 18 and Pf apPOL block 1.
For Cn1c(C2CCN(S(=O)(=O)c3cc(Cl)cc(Cl)c3)C2)nc2ccncc21 (stereo not drawn) the results were mHTT CaM bind 6 and Pf apPOL block 6.
Screening Cc1nc(C2CCN(Cc3cccs3)CC2)n[nH]1 returned mHTT CaM bind -10 and Pf apPOL block -4.
For O=C1CCC[C@@H]2[C@H](Cc3ccccc3)[C@@H](O)C[C@@H]3CCN1[C@@H]32 the results were mHTT CaM bind 1 and Pf apPOL block -9.
Screening CCOc1ccccc1NC(=O)CC1Nc2cc(C)c(C)cc2NC1=O (stereo not drawn) returned mHTT CaM bind 21 and Pf apPOL block 5.
For CC1CN(S(=O)(=O)c2ccc(F)cc2)CC1c1nc(-c2ccccc2)no1 (stereo not drawn) the results were mHTT CaM bind 0 and Pf apPOL block 2.
For CCOc1ccc(CN2CCC(C(=O)NCCc3ccccc3)CC2)cc1 the results were mHTT CaM bind -1 and Pf apPOL block 8.
Cc1ccc(-c2cc(-c3ccc(F)cc3)c(C#N)c(N)n2)o1 was read as mHTT CaM bind 88* and Pf apPOL block -4.
O=C1c2ccccc2C(=O)c2cc(S(=O)(=O)Nc3ccccc3F)ccc21 was read as mHTT CaM bind 26 and Pf apPOL block -2.
Screening Cc1ccc(-c2csc3ncnc(Nc4ccc(N5CCOCC5)cc4)c23)cc1 returned mHTT CaM bind 60* and Pf apPOL block 0.
CCC(C)(C(=O)NC1CCCCC1)N(CC1CCCO1)C(=O)Cc1c[nH]c2ccccc12 (stereo not drawn) was read as mHTT CaM bind 58* and Pf apPOL block -2.
`COc1ccccc1N=Cc1ccc(O)c2c1OC(N)=C(C#N)C2c1cccc([N+](=O)[O-])c1` (stereo not drawn) gave mHTT CaM bind 77* and Pf apPOL block -8.
For O=C(NCC(c1cccs1)S(=O)(=O)c1ccccc1)Oc1ccccc1 (stereo not drawn) the results were mHTT CaM bind 2 and Pf apPOL block 2.
